Shown are actives, neighbours in structure and some others; about 3.1% of the full set was active somewhere.
SSB-PriA inh – inhibitors of Klebsiella pneumoniae PriA binding to SSB C-terminal tail, primary screen, biochemical, AlphaScreen. PriA–SSB C-terminal tail interaction (Klebsiella pneumoniae). AlphaScreen SSBct-PriA binding, biotinylated peptide. inhibition, % at 33 µM. 430,000 tested, 0.6% active. AID 1272365, 2023; in the data active = inhibition mostly above about 37%, no sharp cut-off; inactive = mostly below about 20%
Autofluor counter – flagged as autofluorescent in microsphere protease counterscreen; compound autofluorescence counterscreen, microsphere flow cytometry; hits give high values; AID 624483; 360,000 tested, 3.1% active; fluorescence intensity (no concentration beside the values); in the data active = fluorescence intensity above about 16000; inconclusive = no clear call, values can overlap the other calls
BoNT A protease – BoNT/A light chain protease inhibitors, primary screen, biochemical, flow cytometry, MLPCN library | AID 588499, 2011 | multiplex microsphere protease substrate cleavage | 360,000 tested, 0.17% active | inhibition, % at 10 µM | Botulinum neurotoxin type A light chain protease (Clostridium botulinum A str. ATCC 3502)
Anthrax LF inh2 – Bacillus anthracis LF protease inhibitors, primary screen, biochemical, multiplex microsphere, MLPCN library; Lethal factor (Bacillus anthracis), P15917; multiplex microsphere protease cleavage assay; inhibition, % at 10 µM; 360,000 tested, 0.12% active
Target sequence (P15917 whole entry, looked up): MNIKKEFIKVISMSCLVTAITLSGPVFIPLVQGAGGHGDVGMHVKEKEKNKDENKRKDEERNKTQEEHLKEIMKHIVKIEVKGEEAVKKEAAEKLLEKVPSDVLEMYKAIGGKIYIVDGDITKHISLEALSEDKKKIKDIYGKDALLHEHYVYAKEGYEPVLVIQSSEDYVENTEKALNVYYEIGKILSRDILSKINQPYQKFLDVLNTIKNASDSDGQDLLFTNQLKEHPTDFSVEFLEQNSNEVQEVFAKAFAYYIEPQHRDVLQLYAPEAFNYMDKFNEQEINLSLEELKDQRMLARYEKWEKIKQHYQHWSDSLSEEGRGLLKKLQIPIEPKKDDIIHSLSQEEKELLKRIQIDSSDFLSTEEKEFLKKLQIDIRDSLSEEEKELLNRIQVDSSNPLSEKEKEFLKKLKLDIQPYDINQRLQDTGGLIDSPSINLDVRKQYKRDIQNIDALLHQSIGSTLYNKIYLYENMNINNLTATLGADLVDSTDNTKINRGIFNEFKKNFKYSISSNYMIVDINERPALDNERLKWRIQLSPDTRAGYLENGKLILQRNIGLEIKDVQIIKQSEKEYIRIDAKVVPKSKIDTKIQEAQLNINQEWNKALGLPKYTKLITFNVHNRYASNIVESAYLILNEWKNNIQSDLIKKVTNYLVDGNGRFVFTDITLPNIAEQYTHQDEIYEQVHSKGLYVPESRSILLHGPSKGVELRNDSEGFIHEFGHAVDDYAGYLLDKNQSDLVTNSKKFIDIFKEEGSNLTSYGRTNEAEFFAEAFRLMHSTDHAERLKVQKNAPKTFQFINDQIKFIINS
BoNT F protease – BoNT/F light chain protease inhibitors, primary screen, biochemical, flow cytometry, MLPCN library; Botulinum neurotoxin type F light chain protease (Clostridium botulinum); Multiplex microsphere protease cleavage assay; inhibition, % at 10 µM; 360,000 tested, 0.22% active; AID 588497, 2011; in the data active = inhibition above about 35%, passing the limit was not always enough; inconclusive = no clear call, values can overlap the other calls
Large screens that a line does not name were inactive. Cut-off read from the data, not from the text of the source, unless noted: active = inhibition above about 30%; inconclusive = no clear call, values can overlap the other calls; inactive = below that.

O=C(NCCCn1ccnc1)c1cc2ccccc2o1	none
Cc1c(Cl)cccc1S(=O)(=O)NCc1ccc(C(=O)c2cccs2)s1	none (no result: Autofluor counter, BoNT A protease, Anthrax LF inh2, BoNT F protease)
Cc1ccc(CC(=O)NCCN2CCOCC2)cc1	BoNT F protease 36
Clc1ccccc1-c1nc(-c2ccccc2)n[nH]1	Autofluor counter 24108
O=C(O)c1ccc(C2CCCC2)cn1	SSB-PriA inh 100 (no result: Autofluor counter, BoNT A protease, Anthrax LF inh2, BoNT F protease)
O=C(NCc1ccncc1)C1CCN(c2ccc(-c3ccccc3)nn2)CC1	none (no result: Autofluor counter, BoNT A protease, Anthrax LF inh2, BoNT F protease)
O=C(NCC1COC2(CCCC2)O1)c1ccc(Br)o1 (stereo not drawn)	none (no result: Autofluor counter, BoNT A protease, Anthrax LF inh2, BoNT F protease)
Cc1cc2cc(CNC(=O)N[C@H]3CC(=O)N(c4ccc(C)c(C)c4)C3)ccc2[nH]1	none (no result: Autofluor counter, BoNT A protease, Anthrax LF inh2, BoNT F protease)
Cc1cc(NS(=O)(=O)c2ccc(NC(=O)C(C)Oc3cc(C)c(Cl)c(C)c3)cc2)no1 (stereo not drawn)	none
CCOc1ccc(S(=O)(=O)N(CCOC)Cc2ccncc2)cc1F	none (no result: Autofluor counter, BoNT A protease, Anthrax LF inh2, BoNT F protease)
S=C(NCCc1ccccc1)NN=C1CCCCCC1	none
Cn1cc(-c2cccs2)nc1CCNC(=O)c1ccccc1Br	none (no result: Autofluor counter, BoNT A protease, Anthrax LF inh2, BoNT F protease)
O=S(=O)(NCC1CCCO1)c1ccc(Cl)c(C(F)(F)F)c1 (stereo not drawn)	Autofluor counter 21968, BoNT A protease inconclusive
CCOC(=O)c1c(C)c(C(=O)Nc2ccc(N(C)C)cc2)c(C)n1CC	none
O=C(Nc1ccc(Nc2ccc(-n3cccn3)nn2)cc1)c1ccccc1C(F)(F)F	none (no result: Autofluor counter, BoNT A protease, Anthrax LF inh2, BoNT F protease)
CN(Cc1ccccc1)C(=O)c1cnc2n(c1=O)CCS2	Autofluor counter 19652, BoNT A protease inconclusive
CCCC1CCC(C2=N/C(=C\c3ccc(OC)c(OC)c3)C(=O)O2)CC1 (stereo not drawn)	Autofluor counter 22779
Cn1c(=O)c2c(nc(N3CCN(c4ccccn4)CC3)n2Cc2ccccc2Cl)n(C)c1=O	Autofluor counter 21245, BoNT A protease inconclusive
Cc1oc(=O)c(NC(=O)c2cccc(Cl)c2)cc1C(=O)c1ccccc1	Autofluor counter 21979, BoNT A protease inconclusive
COc1ccc(/C=C/C(=O)c2sc(-c3ccccc3)nc2C)cc1	Autofluor counter 23221
Cc1ccc(CC(CC(=O)O)C(=O)NC2CCCCC2)cc1 (stereo not drawn)	Autofluor counter 22833
O=C(Nc1cccc(Cn2cccn2)c1)c1cc2c(s1)CCCC2	Autofluor counter 16682
COc1cc(C(=O)Oc2ccc3c(c2)OCC3=O)cc(OC)c1OC	BoNT F protease 44
Cc1ccc2nc(SCC(=O)c3ccc(Cl)s3)[nH]c2c1	Autofluor counter 19540
C/C(=C\C(=O)c1ccc(Cl)cc1)Nc1ccc(N2CCOCC2)cc1	Autofluor counter 16147 (no result: SSB-PriA inh)
CCCCCCCSc1cc(OC)c(CCN(C)C)cc1OC	SSB-PriA inh 49
Cc1ccc(C)c(-c2cc(C(=O)Nc3sc(C)c(C)c3C(N)=O)c3ccccc3n2)c1	Autofluor counter 23000, BoNT A protease inconclusive
COc1cc(OC)c(OC)cc1CCC(C)NCCC(c1ccccc1)c1ccccc1 (stereo not drawn)	SSB-PriA inh 42
COc1ccccc1C1=NNC(=Nc2cccc(S(=O)(=O)N(C)C)c2)SC1	SSB-PriA inh 43
COc1ccc(Cl)cc1Nc1nc(C)cc(N)n1	none (no result: Autofluor counter, BoNT A protease, Anthrax LF inh2, BoNT F protease)
COc1cccc(Nc2cc(C)nc3ccccc23)c1	Autofluor counter 20171, BoNT A protease inconclusive
CCN(CC)c1ccc(C=Nc2ccc(C)cc2C)c(O)c1	BoNT A protease 37
N=C1N(/N=C/c2ccccc2)C(=Nc2ccccc2)C(=S)N1c1ccccc1	Autofluor counter 18941 (no result: SSB-PriA inh)
Clc1ccc(-c2nnc(SCc3ccon3)o2)c(Cl)c1	none
Cc1nn(C)cc1S(=O)(=O)NCCCN(C)C	none (no result: Autofluor counter, BoNT A protease, Anthrax LF inh2, BoNT F protease)
CCN(CC)c1ccc(/C=N/c2sc3c(c2C#N)C2CCN3CC2)c(O)c1	Autofluor counter 22519 (no result: SSB-PriA inh)
O=S(=O)(c1ccccc1)c1cnn(-c2ccccc2)c1-c1ccc(Cl)cc1	Autofluor counter 22953, BoNT A protease inconclusive
COc1ccc2nc(-c3ccc(F)c(NC(=O)COc4ccc(Cl)cc4)c3)cn2n1	none (no result: Autofluor counter, BoNT A protease, Anthrax LF inh2, BoNT F protease)
COc1ccc(CCNC(=O)CC2Nc3ccccc3NC2=O)cc1OC (stereo not drawn)	Autofluor counter 24834
CCCn1c2c(c(O)c(C(=O)Nc3nccs3)c1=O)CCCC2	none
CN(N)C(=S)Nc1ccc(F)cc1	none
COC(=O)Cc1c(C)nc2nc(NCc3ccc(Cl)cc3)[nH]n2c1=O	none
N#Cc1c(N=Cc2ccc(O)cc2O)sc2c1C1CCN2CC1	none (no result: Autofluor counter, BoNT A protease, Anthrax LF inh2, BoNT F protease)
Cn1c(=O)c(=O)n(C)c2cc(S(=O)(=O)N3CCCCC3)ccc21	Autofluor counter 23051
CCOc1cc(C2c3c(oc4cc(C)c(Cl)cc4c3=O)C(=O)N2Cc2ccco2)ccc1O (stereo not drawn)	Autofluor counter 21623
O=C(COc1cccc2c1CCNC2=O)Nc1ccccc1C(F)(F)F	none (no result: Autofluor counter, BoNT A protease, Anthrax LF inh2, BoNT F protease)
Cn1nc(CNC(=O)C2CC=CCC2)c2c1CCOC2 (stereo not drawn)	none (no result: Autofluor counter, BoNT A protease, Anthrax LF inh2, BoNT F protease)
CCOC(=O)c1sc(C)c(C(=O)NCCCN2CCOCC2)c1N	none
CC1(NC(=O)COc2ccccc2-c2ccccc2)CCS(=O)(=O)C1 (stereo not drawn)	Autofluor counter 16681
CCOC(=O)c1nn(-c2ccc(Br)cc2)cc1C(=O)c1cccc2ccccc12	Autofluor counter 20527
COC(=O)c1ccccc1NC(=O)C1CCCCC1C(=O)O (stereo not drawn)	Autofluor counter 23211, BoNT A protease inconclusive
O=c1oc2ccc3ccccc3c2cc1-c1nc2ccccc2[nH]1	none (no result: Autofluor counter, BoNT A protease, Anthrax LF inh2, BoNT F protease)
COc1ccc(NC(=O)C23CC4CC(C2)CC(n2cnc(Br)n2)(C4)C3)cc1Cl	Autofluor counter 16232
Oc1ccccc1C1N=C(c2ccccc2)NC(c2ccccc2)=N1	Autofluor counter 22671
CC#CCCCC(=O)Nc1cc(OC)nc(OC)n1	Autofluor counter 22745
Cc1cc(N2CCCC2)nc(Nc2ccc(NS(=O)(=O)c3ccc(I)cc3)cc2)n1	SSB-PriA inh 44 (no result: Autofluor counter, BoNT A protease, Anthrax LF inh2, BoNT F protease)
O=C(C1CC(=O)N(c2ccccc2)C1)N1CCN(C2=NS(=O)(=O)c3ccccc32)CC1 (stereo not drawn)	Autofluor counter 23523
Cc1ccc(C)c(N2CCN(C(=O)c3cc4ccccc4oc3=O)CC2)c1	none
CCOC(=O)CNC(=O)CSc1nnc(NC(=O)Cc2cccc3ccccc23)s1	none (no result: Autofluor counter, BoNT A protease, Anthrax LF inh2, BoNT F protease)
COCCCN1C(=O)C(=O)C(=C(O)c2ccc(OCC(C)C)cc2)C1c1cccnc1 (stereo not drawn)	none (no result: Autofluor counter, BoNT A protease, Anthrax LF inh2, BoNT F protease)
C=CCN(CC=C)c1cnn(-c2nc3ccccc3[nH]2)c(=O)c1Cl	Autofluor counter 21324
C[C@H]1CCC[C@H](O)CCCCCc2cc(O)cc(O)c2C(=O)O1	none
O=C(COc1ccc(S(=O)(=O)N2CCCC2)cc1Cl)NC1CCCC1	Autofluor counter 20890
O=C(NCCc1ccc(Cl)cc1)C1CCC(=O)N1Cc1ccccc1Cl (stereo not drawn)	Autofluor counter 22400
Cc1ccc(C(=O)C[n+]2cc(-c3ccc(C)cc3)n3c2CCCCC3)cc1	Autofluor counter 22561
S=c1[nH]nc(-c2cccs2)n1N=Cc1cccs1	none (no result: Autofluor counter, BoNT A protease, Anthrax LF inh2, BoNT F protease)
Cc1cccc(NC(=O)C(C)Sc2nc3ccccc3c(=O)n2CCCN2CCOCC2)c1 (stereo not drawn)	Autofluor counter 18006
